TTR transcr act: increases transthyretin transcription | SH-SY5Y TTR promoter Gaussia luciferase, luminescence; 100% = recombinant luciferase protein wells | activation, % at 16.7 µM | hit rate 1.3% among 92,000 | AID 1117267;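 active means activation above the mean of all tested compounds plus 3 SD, cut at about 9.5% in these data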;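 further: cells exposed to compounds for one day before reading; 0% = median of all test compound wells on the plate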
HuH7 TTR inh: HuH7 TTR transcription inhibition, counter-screen | shares compounds with TTR transcr act | HuH7 TTR promoter-Gaussia luciferase reporter, luminescence | inhibition, % at 16.7 µM | hit rate 4% among 1,100 | AID 1117279;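 active means average inhibition above the solvent-only control wells' mean plus 3 SD, cut at about 15% in these data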;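 further: 0% = cells with DMSO only and 100% = cells with inhibitor control FD; inhibitors lower well luminescence so higher value means more inhibition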
TTR act confirm: human TTR transcription activation, confirmation | shares compounds with TTR transcr act | SHSY5Y TTR promoter Gaussia luciferase, luminescence; 100% = purified Lucia enzyme wells, no cells | activation, % at 16.7 µM | 1,100 tested, under 10 active | AID 1117280;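 active means mean activation above a set limit taken from the earlier primary screen, cut at about 11% in these data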;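 further: 0% = DMSO-treated cells and 100% = recombinant Lucia luciferase without cells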
Active calls of the source: *. The full list was thinned out, with hits kept by preference.

SMILES	TTR transcr act	others
O=C(NCCc1nc2ccccc2n1CCOc1ccc2cccnc2c1)C1CCCCC1	0
Cc1ccccc1CN1CCCCC(NC(=O)c2ccccc2)C1=O (stereo unspecified)	2
S=C(NCc1cccs1)Nc1cccc2ccccc12	1
Cc1ccccc1C1CCC2(CCC(=O)N2CC[C@@H](O)c2ccccc2)CC1 (stereo partly specified)	-2
O=C(CCNC(=O)c1ccccc1)Nc1ccc(F)c(Cl)c1	3
O=C1[C@H](c2ccccc2)[C@@H](c2ccncc2)N1c1ccncc1	0
Cc1cccc(OCC(=O)NC2CCCc3ccccc32)c1C (stereo unspecified)	0
COc1cccc(NC(=O)COC(=O)c2c(F)cccc2Cl)c1	-1
CC(C)(N[C@@H](Cc1ccccc1)C(=O)NCCc1c[nH]c2ccccc12)C(=O)NC1CCCCC1	0
CCN1CCCC(NC(=O)c2scc3c2CCCC3)C1 (stereo unspecified)	0
O=C(Nc1ccccc1N1CCCCC1)c1cnccn1	2
O=C(CO/N=C/c1c(Cl)cccc1Cl)NNC(=O)c1ccc(Cl)cc1	11*	HuH7 TTR inh=-16;TTR act confirm=0
CCOc1ccc(NC(=O)CN(C)C(=O)c2ccncc2)cc1OCC	-1
C#CCOCCOCCOCCNc1nc(N2CCN(C(=O)[C@H](CC(N)=O)n3cc([C@@H](N)CC(N)=O)nn3)CC2)nc(N2CCN(C(=O)[C@H](CC(N)=O)n3cc([C@@H](N)CC(N)=O)nn3)CC2)n1	14*	HuH7 TTR inh=-4;TTR act confirm=0
O=C(CCCc1ccccc1)N1CCN(C2CCCCC2)CC1	1
CCOc1cc(C(=O)NC(C)CC)cc(OCC)c1OCC (stereo unspecified)	-3
N[C@H](C(=O)Nc1ccc(Cl)cc1C(=O)c1ccc[nH]1)c1ccccc1	-1
COC(=O)[C@]12C[C@H](CC(=O)NCCCCc3ccccc3)C(=O)N(Cc3cccc4ccccc34)C1=C[C@H](COCc1ccccc1)O[C@@H]2C	-1
O=S(=O)(c1ccc(Cl)nc1)N1CCN(Cc2ccc3c(c2)OCO3)CC1	-1
O=C1OCc2ccc(NC(=O)C3CC3)cc21	21*	HuH7 TTR inh=-6;TTR act confirm=0
Cn1c(CNc2ccccc2F)nc2ccccc21	1
COc1cccc(C2c3c(ncn(-c4ccccc4)c3=N)Oc3ccc4ccccc4c32)c1OC (stereo unspecified)	2
O=S(=O)(Nc1ccc2c(c1)OCO2)c1ccccc1	0
COc1ccccc1NC(=O)OC1CC2CC1[C@H]1CCCCN1[C@H]2Cc1ccccc1 (stereo partly specified)	0
COc1ccc(NC(=O)C(c2ccccc2)c2ccccc2)c(OC)c1	1
SMILES	TTR transcr act	others
Cc1ccc(SCCN2CCC(O)CCC2=O)cc1 (stereo unspecified)	23*	HuH7 TTR inh=-9;TTR act confirm=0
CCC(C)(C)n1nnnc1C(c1ccc(C)cc1)N1CCCC1 (stereo unspecified)	18*	HuH7 TTR inh=-7;TTR act confirm=1
Cc1ccc(N2CC(C)Cn3c2nc2c3c(=O)n(CC(=O)OCc3ccccc3)c(=O)n2C)cc1C (stereo unspecified)	1
Cc1ccc(C)c(N2CCN(C(c3ccccc3)c3nnnn3C(C)(C)C)CC2)c1 (stereo unspecified)	0
COC(=O)[C@]12C[C@H](CC(=O)N3CCN(C(=O)C4CC4)CC3)C(=O)N(Cc3ccc(Cl)cc3Cl)C1=C[C@H](COCc1ccccc1)O[C@@H]2C	0
CCN1CCN(c2nc3ccccc3nc2NS(=O)(=O)c2ccc(NC(C)=O)cc2)CC1	12*	HuH7 TTR inh=-9;TTR act confirm=0
Cc1ccc(N/C=C2\CCCCC2=O)c(C)c1	2
Cc1cccc(OCC(=O)OCC(=O)c2c(N)n(C)c(=O)n(C)c2=O)c1	11*	HuH7 TTR inh=-7;TTR act confirm=0
COc1ccc(OCC(=O)Nc2ccc(S(=O)(=O)N3CCCCC3)cc2)cc1	-1
Cc1cccn2c(=O)nc(SCC(=O)N3CCN(c4ccccc4)CC3)nc12	3
CCCn1c(SCC(=O)N2CCCc3ccccc32)nnc1-c1ccccn1	0
COc1ccc(NC(=O)CCCNS(=O)(=O)c2ccc3[nH]c(=O)oc3c2)cc1OC	0
O=C(c1cc(C2CC2)on1)N(C1CCCCC1)C1CCCCC1	0
Cc1cccc(N2CCN(S(=O)(=O)c3ccc4c(c3)CC(=O)N4C)CC2)c1C	14*	HuH7 TTR inh=-11;TTR act confirm=-1
COc1ccc(N(C(=O)Cc2cccs2)C(C(=O)NC2CCCC2)c2ccncc2)cc1 (stereo unspecified)	18*	HuH7 TTR inh=-6;TTR act confirm=-1
CCOC(=O)[C@]12CCCC=C1N(Cc1ccc(OC)cc1)C(=O)[C@@H]2CC(=O)NCCC(C)C	0
C/C(=N\NC(=O)c1ccccn1)c1ccc(Cl)cc1	-2
CC1CCN(C(=O)CSc2nnc(-c3cccs3)o2)CC1	-1
C#CCNC(=O)C[C@H]1C[C@@]2(C(=O)OC)C(=C[C@H](C(C)(C)C)O[C@@H]2C)N(Cc2ccc(Cl)cc2Cl)C1=O	-1
O=C(NCc1ccccn1)[C@@H]1CCCN1C(=O)[C@@H]1CCCN1C(=O)c1cccs1	3
CC1(C)CC(=O)C=C(c2ccc(COC(=O)c3cccc(C(F)(F)F)c3)cc2)C1=O	-1
O=C(NC(=S)N1CCN(c2ccc(F)cc2)CC1)c1ccccc1	-1
S=C(Nc1ccc(Br)cc1)OCCN1CCCC12CCC(c1ccccc1)CC2 (stereo unspecified)	1
Cc1c(C2(O)CCCCC2)[nH]c2ncccc12	11*	HuH7 TTR inh=-16;TTR act confirm=0
CC1CCCN(c2cccc3c2S(=O)(=O)N([C@H](C)c2ccccc2)C[C@@H](COCc2ccccc2)O3)C1 (stereo partly specified)	-3
SMILES	TTR transcr act	others
Cc1ccsc1CNC12CC3CC(CC(C3)C1)C2	9.7*	HuH7 TTR inh=-8;TTR act confirm=1
CCOC(=O)NC(CC(=O)O)c1ccc(OCC)cc1 (stereo unspecified)	2
COc1ccc(Cn2ccc3ccc(-c4ccc5ccn(C(=O)C6CCCCC6)c5c4)cc32)cc1	-1
C=CCOc1ccc(/C=C2\SC(=S)N(C(C(=O)O)c3ccccc3)C2=O)cc1 (stereo unspecified)	0
CCn1c(=O)cc(OCC(=O)Nc2nc(C)cs2)c2ccccc21	11*	HuH7 TTR inh=-23;TTR act confirm=0
C[C@H]1[C@H](NC(=O)c2cccc(C(F)(F)F)c2)CC[C@@]23CCCN2C(=O)CCC[C@@H]13	-1
COc1ccc(CN[C@@H]2CC[C@@]34CCCN3C(=O)CCC[C@H]4C2)cc1OC	5
CCOc1ccccc1NC(=O)CCC(=O)Nc1ccccc1OCC	2
Cc1ccc(C(=O)N2CCCC(N3CCN(c4cccc(C(F)(F)F)c4)CC3)C2)s1 (stereo unspecified)	0
COC(=O)c1ccc2nc(-c3ccc(F)cc3)c(Cc3ccccc3)n2c1	-2
COc1nc(Oc2ccc(/C=N/O)cc2)nc(N(C)C)n1	-1
C[C@@H]1CCN(C2CC2)S(=O)(=O)c2ccc(N3CC[C@@H](N(C)C)C3)cc2O1	0
Cc1cc(C(=O)N/N=C/C=C/c2ccccc2)n[nH]1	-2
Cc1c(C2(O)CCCCC2)[nH]c2ccc(C(F)(F)F)cc12	-4
COC(=O)[C@]12C[C@H](CC(=O)NCc3cccs3)C(=O)N(Cc3ccc(Cl)cc3Cl)C1=C[C@H](C1CCCC1)O[C@@H]2C	6
O=C(NC1CCCCN(Cc2ccc(Cl)cc2)C1=O)c1cccc(F)c1 (stereo unspecified)	1

Assay outcomes (PubChem)
